Screens: PubChem, National Center for Advancing Translational Sciences (NCATS)
AmpC inh no detg: qHTS Inhibitors of AmpC Beta-Lactamase (assay without detergent). P00811. AmpC nitrocefin hydrolysis, absorbance 480 nm, 0.0001% Triton. AID 485341, 2010. 330,000 tested, 0.52% active. Potency, µM (highest dose often 57.1 µM), most hits filed as inhibitors; further: nearly all actives have a fitted effect of over 20% in size
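20 mM phosphate pH 7.0 + 0.01% (detergent screen) or 0.0001% Triton X-100; 5.3 nM AmpC reagent; cpd preinc 15 min RT; nitrocefin (800 uM stock) to start; A480 q20 s × 4 min; Activity was normalised to no-enzyme and no-compound control wells.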
Giardia FBPA inh-1: qHTS Assay for Inhibitors of Fructose-1,6-bisphosphate Aldolase from Giardia Lamblia. purified Giardia FBPA. 290,000 tested, 0.71% active. A8B2U2. Potency, µM (series often up to 59.6 µM), actives largely listed as inhibitors; further: nearly all actives have a fitted effect of over 55% in size
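40 nM FBPA preincubated 10 min at RT with compound (up to 57.5 uM final), then substrate plus GAPDH/TPI/NAD/arsenate coupling and diaphorase/resazurin added. Fluorescence read after 20 min at RT, 525/598 nm.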
Sm TGR inh: qHTS Assay for the Inhibitors of Schistosoma Mansoni Peroxiredoxins. Schistosoma mansoni thioredoxin glutathione reductase (TGR), Q962Y6. purified TGR, DTNB reduction, TNB absorbance 405 nm. Potency, µM (top dose mostly 114 µM), hits mostly inhibitors. 360,000 tested, 3% active. AID 485364, 2010; further: nearly all actives have a fitted effect of over 60% in size
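TGR 20 nM + NADPH 100 uM (dispensed conc.), cpd preinc 15 min RT; start with NADPH (500 uM addition) then DTNB (15 mM addition). Kinetic TNB absorbance, 405 nm filter. Four-parameter Hill fit across titration.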
AmpC detergent: qHTS Inhibitors of AmpC Beta-Lactamase (assay with detergent); AmpC hydrolysis of nitrocefin, absorbance 480 nm, 0.01% Triton; Potency, µM (series often up to 114 µM), usual class: inhibitors; 370,000 tested, 0.041% active; AID 485294, 2010; further: nearly all actives have a fitted effect of over 25% in size
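AmpC (5.3 nM in the dispensed reagent) in 20 mM phosphate pH 7.0 with 0.01% (detergent screen) or 0.0001% Triton X-100 was preincubated with compounds for 15 min at room temperature. Nitrocefin was then added from an 800 uM solution, and hydrolysis was followed at 480 nm.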
RE007 growth inh: qHTS Assay for Inhibitors of the HIV-1 protein Vpr; Potency, µM (titrated, usually from 92.2 µM), usual class: inhibitors; S. pombe RE007 Vpr strain, BacTiter-Glo ATP luminescence, 24 h; 360,000 tested, 0.21% active; AID 651644, 2012; active means well fitted falling curve with a large enough effect; inconclusive means small, poorly fitted or top-dose-only effect; inactive means no such curve, though single readings can be large or run the other way; further: nearly all actives have a fitted effect of over 50% in size
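Fission yeast RE007 carrying one integrated HIV-1 vpr copy, seeded at OD 0.01 in PMG+AL medium with 23 nL pinned compound. Grown 24 h at 30 degrees; viability read by BacTiter-Glo luminescence after 5 min.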
Giardia growth: qHTS Assay for Inhibitors of Fructose-1,6-bisphosphate Aldolase from Giardia Lamblia: Giardia lamblia growth inhibition; 1,500 tested, 5% active; Potency, µM (series often up to 57.5 µM), hits mostly inhibitors; shares compounds with Giardia FBPA inh-1; Giardia lamblia trophozoite growth inhibition; AID 2785, 2010;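 further: trophozoites exposed to compound for 48 h at 37 °C; nearly all actives have a fitted effect of over 70% in size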
Mammal cell tox: qHTS Assay for Inhibitors of Fructose-1,6-bisphosphate Aldolase from Giardia Lamblia: Mammalian cellular toxicity. shares compounds with Giardia FBPA inh-1. mammalian cell viability counter-screen, qHTS. Potency, µM (series often up to 57.5 µM), most hits filed as inhibitors. 1,500 tested, 4% active;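 further: Chinese hamster ovary cells used as mammalian cytotoxicity surrogate; viability measured as cellular ATP by luminescence; compound exposure lasted 48 h before reading; nearly all actives have a fitted effect of over 60% in size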
Giardia FBPA inh-2: qHTS Assay for Inhibitors of Fructose-1,6-bisphosphate Aldolase from Giardia Lamblia: Primary screen confirmation | purified Giardia aldolase enzyme activity, qHTS | shares compounds with Giardia FBPA inh-1 | Potency, µM (doses to about 57.5 µM), usual class: inhibitors | 1,500 tested, 5% active; further: nearly all actives have a fitted effect of over 45% in size
Rabbit aldolase: qHTS Assay for Inhibitors of Fructose-1,6-bisphosphate Aldolase from Giardia Lamblia: Rabbit FBPA Selectivity. shares compounds with Giardia FBPA inh-1. Rabbit muscle FBPA enzyme inhibition, selectivity counter-screen. Potency, µM (titrated, usually from 57.5 µM), usual class: inhibitors. 1,500 tested, 4% active; further: nearly all actives have a fitted effect of over 60% in size
Target sequence (P00883 whole entry, looked up): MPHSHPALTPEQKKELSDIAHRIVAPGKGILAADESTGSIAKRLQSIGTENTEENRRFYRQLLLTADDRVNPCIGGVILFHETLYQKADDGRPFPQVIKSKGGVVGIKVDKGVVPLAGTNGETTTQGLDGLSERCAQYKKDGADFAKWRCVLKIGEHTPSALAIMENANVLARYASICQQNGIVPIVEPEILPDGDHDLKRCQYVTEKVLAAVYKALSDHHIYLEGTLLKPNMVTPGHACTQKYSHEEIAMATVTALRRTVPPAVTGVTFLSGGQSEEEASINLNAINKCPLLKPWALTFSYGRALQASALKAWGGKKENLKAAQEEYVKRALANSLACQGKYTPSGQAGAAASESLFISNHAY
GAPDH coupling: qHTS Assay for Inhibitors of Fructose-1,6-bisphosphate Aldolase from Giardia Lamblia: Coupling assay counterscreen confirmation; 1,500 tested, 6% active; AID 2795, 2010; Potency, µM (titrated, usually from 57.5 µM), usual class: inhibitors; GAPDH coupling enzyme counterscreen, biochemical, qHTS; shares compounds with Giardia FBPA inh-1; further: nearly all actives have a fitted effect of over 55% in size
A number is an active result; – = inactive; ? = inconclusive; · = no result given; [ ] = another dose, or the depositor's remark. Sampled rows, rich in hits. Any-hit rate of the full collection: about 3.4%. Unless noted, the call rests on the fitted dose curve; in most records, active means well fitted curve in the direction sought with a large enough effect; inconclusive means small, poorly fitted or top-dose-only effect, or another doubt; inactive means no such curve, though single readings can be large; an effect the other way counts as inactive or inconclusive.

SMILES | AmpC inh no detg | Giardia FBPA inh-1 | Sm TGR inh | AmpC detergent | RE007 growth inh | Giardia growth | Mammal cell tox | Giardia FBPA inh-2 | Rabbit aldolase | GAPDH coupling
Cc1ccccc1CN1CCN(C(=O)c2ccco2)CC1 | – | 25µM | – | – | – | –[10.4 µM] | – | – | – | –
COc1ccc(CNc2ncc(-c3ccccc3)n2C)cc1 | – | 18µM | – | – | – | – | – | – | – | –
S=c1[nH]nc(-c2ccccc2)n1/N=C/C=C/c1ccco1 | – | – | ? | – | – | · | · | · | · | ·
CCCc1nc2ccccc2c(NC(=O)CN(CC)CC)c1CC | – | 16µM | – | – | – | –[10.4 µM] | – | – | – | –
Cc1ccc(C)c(N(CC(=O)N/N=C/c2ccc(-c3ccc([N+](=O)[O-])cc3)o2)S(=O)(=O)c2ccccc2)c1 | – | – | – | – | – | · | · | · | · | ·
Cc1cccc(NC2=C/C(=N/S(=O)(=O)c3cccs3)c3ccccc3C2=O)c1 | – | 0.2µM | – | – | – | 16µM | 20µM | ? | – | 2.5µM
COc1ccc(C(C)(NC(C)=O)c2nc(-c3cccc(C(F)(F)F)c3)cs2)cc1 (centres undefined) | · | · | · | · | – | · | · | · | · | ·
S=C(c1ccc(Br)cc1)N1CCN(Cc2ccccc2)CC1 | – | 14µM | – | – | – | ? | – | ? | ? | ?
COCCNC(=O)/C(C#N)=C/c1cc(C)n(-c2ccc(C)cc2)c1C | – | – | – | – | – | · | · | · | · | ·
CCCCC(=O)NC(NC(=O)CCCC)c1ccc(OCC(C)C)c(OC)c1 | – | – | – | – | – | · | · | · | · | ·
O=[N+]([O-])c1cc(F)c2cccnc2c1O | – | 20µM | 3.2µM | – | ? | ? | – | ? | ? | 32µM
Cc1cc(C)n(CC(=O)O)c(=O)c1[N+](=O)[O-] | – | 7.9µM | 40µM | – | – | – | – | – | – | –
O=C(c1ccncc1)N1c2ccccc2Sc2ccccc21 | – | – | – | – | – | · | · | · | · | ·
Cc1ccc(/C=C2\SC(=S)N(NS(=O)(=O)c3ccc(C)cc3)C2=O)cc1 | – | 25µM | – | – | – | – | – | – | – | –
Cn1ncc(Br)c1C(=O)N/N=C/c1cccc(OC2CSC2)c1 | – | ? | – | – | – | – | – | 32µM | 35µM | 35µM
O=S(=O)(NNc1nccc(C(F)(F)F)n1)c1cccc(Cl)c1Cl | – | 16µM | – | – | – | – | – | ? | ? | ?
Cc1ccc(-c2nc(CS(=O)(=O)CC(=O)N3CCN(C)CC3)c(C)o2)cc1 | – | · | – | – | – | · | · | · | · | ·
COC(=O)c1ccccc1NC(=O)c1ccc2c(c1)OCCO2 | – | – | – | – | – | · | · | · | · | ·
Cc1ccc(OCC(O)Cn2c3ccccc3c3ccccc32)cc1 (centres undefined) | – | – | – | – | ? | · | · | · | · | ·
Cc1onc(-c2c(Cl)cccc2Cl)c1C(=O)NC(=S)N1CCOCC1 | – | 4µM | – | – | – | – | ? | – | – | –
NC1=NN=C(N2N=C(c3ccc(Br)cc3)CC2(O)C(F)(F)F)n2ncnc2C1 (centres undefined) | – | ? | – | – | – | – | – | – | – | –
O=C(Nc1ccc(N2CCOCC2)c2nonc12)C1CCCC1 | – | 0.5µM | – | – | – | – | – | – | – | –
COCCNC(=O)C1C(=O)Nc2ccccc2C(=O)N1C1CCCC1 (centres undefined) | · | · | · | · | – | · | · | · | · | ·
O=C(NC1CCCCCC1)C(=S)NC1CCCCC1 | – | 18µM | · | – | – | ? | – | – | – | –
COc1ccc(C)cc1NC(=O)C(NCC(O)c1ccccc1)c1ccccc1 (centres undefined) | – | 13µM | – | – | – | – | – | – | – | –
COc1ccccc1Nc1ncnc2c1nc1n2CCCC1 | · | · | – | – | · | · | · | · | · | ·
CCc1oc(C(=O)OC)cc1CSC(=N)N | – | 18µM | 20µM | – | – | –[10.4 µM] | – | – | – | –
CN(Cc1cc(Cl)cc(Cl)c1)CC(C(=O)c1ccccc1)c1ccccc1 (centres undefined) | · | · | · | · | – | · | · | · | · | ·
